This note sets out measurements from PubChem BioAssay (NCI).

Structures are written as SMILES. This is part of a sample that, as a whole, favours compounds with a hit. Of some 83,000 tested, about 20% had one in any assay.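 How to read the values: 0–100, growth inhibition (40 = 60% inhibited); 0, no net growth; -100 to 0, cell death (-40 = 40% of starting cells died; -100 = all dead).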 Unmarked numbers belong to inactive results. Active and inactive are the calls of the source. Rule for the calls: active = growth percent below 10; inactive = the rest.

The experiment concerns MDA-MB-468 breast. The experiment is described as follows: NCI-60 one-dose screen, 48 h (100 = growth as untreated, 0 = no growth, -100 = all killed). The settings on record: 10 µM unless noted.
For `Cc1occc1-c1nc2s/c(=C\c3cn(-c4ccccc4)nc3-c3ccccc3)c(=O)n2n1`, the growth was 89.8%.

For the molecule `C=C(C)[C@@H]1CC[C@]2(COCCCNCCC#N)CC[C@]3(C)[C@H](CC[C@@H]4[C@@]5(C)CC[C@H](OCCCNCCC#N)C(C)(C)[C@@H]5CC[C@]43C)[C@@H]12`, the growth was 8.32% (active).

Turning to `COc1ccc(-c2nc3ccc(-c4nc5ccc(N6CCN(c7ccc(F)cc7)CC6)cc5[nH]4)cc3[nH]2)cc1OC`, the growth was 67.4%.

Consider `COc1ccc2nc3cc(Cl)ccc3c(NCCCCCN3CCCCC3)c2c1`, for which the growth was -53.3% (active).

As to `COc1cc(-c2cc(-c3cccs3)c(C#N)c(N3CCOCC3)n2)cc(OC)c1OC`, the growth was 55%.

Regarding `COc1cc(C(=O)c2c(N)ncn2-c2ccccc2)cc(OC)c1OC`, the growth is 76%.

Turning to `CC(=O)OCC1OC(OC2C(COC(C)=O)OC(OCCC[S-])C(OC(C)=O)C2OC(C)=O)C(OC(C)=O)C(OC(C)=O)C1OC(C)=O.[Au+].c1ccc(CN2[CH-]N(Cc3ccccc3)C(c3ccccc3)=C2c2ccccc2)cc1` (stereo not given), the growth was 10.2%.

In the case of `C=C1C(=O)O[C@H]2[C@H]1CC/C(COC(=O)CCC(=O)OC/C1=C/CC[C@@]3(C)O[C@H]3[C@H]3OC(=O)C(=C)[C@@H]3CC1)=C\CC[C@@]1(C)O[C@@H]21`, the growth is -39% (active).

Regarding `O=S(=O)(Nc1ccccc1)c1ccc(C2CC3(Cl)C(Cl)=C(Cl)C2(Cl)C3(Cl)Cl)cc1` (stereo not given), the growth is 62.2%.

As for `Cc1nnc(NC(=O)c2nc(S(=O)(=O)Cc3ccc(F)cc3)ncc2Cl)s1`, the growth was -15.1% (active).

Consider `COC(=O)c1ccc2[nH]c(O)c(C(=Nc3ccc(N(C)C(=O)CN4CCN(C)CC4)cc3)c3ccccc3)c2c1`, for which the growth was 52.3%.

For `CC[C@H](Nc1nc(N)nc(C)c1C#N)c1nc2cccc(CN(C)c3ncc(C(=O)NO)cn3)c2c(=O)n1-c1ccccc1`, the growth is -11.3% (active).

For the molecule `O=c1c2cc(F)ccc2sc2c(NCCCNCCO)nc3ccc(Cl)cc3c12`, the growth is 68.2%.

Turning to `CC1=C[S+](c2ccccc2)c2cccc3cc4ccccc4c1c23` (stereo not given), the growth was -70% (active).

With `O=C(/C(=C\c1c(-c2ccccc2)[nH]c2ccccc12)S(=O)(=O)c1ccccc1)c1ccccc1`, the growth was 32.9%.

On to `COC(=O)C1(CC(C)=O)NC(=S)NC(=O)C1C#N` (stereo not given), for which the growth was 96%.

Consider `Cc1ccc(C2=Nc3c(N)ncnc3NC(c3cccc(Nc4ccnc5cc(C(F)(F)F)ccc45)c3)C2)cc1` (stereo not given), for which the growth was 24.8%.

In the case of `CCN(CC)CCN1C(=O)c2c(c(C)c3c(oc4ccc(O)cc43)c2C)C1=O`, the growth was 47.5%.

For the molecule `O=C(NCCOCCOCCNc1cccc2c1C(=O)N(C1CCCNC1=O)C2=O)c1cc2c(o1)C(=O)c1ccccc1C2=O` (stereo not given), the growth was -36.6% (active).

With `COc1cc(-c2nc(SCCC(C)C)nc(NNC(=O)c3ccncc3)c2C#N)cc(OC)c1OC`, the growth was 77.7%.

`COc1cc2c(c(OC)c1OC)C(=O)CC(c1cccc(C(=O)Nc3ccc(Br)cc3)c1)O2` (stereo not given): the growth was 30.5%.

On to `CCOC(=O)c1ccncc1`, for which the growth was 89.1%.

For `NNC(=S)N1N=C(c2cc3ccccc3o2)CC1c1c[nH]c2ccccc12` (stereo not given), the growth was 15.3%.

For `COc1cc(OC)c2c(c1)c1nc3cc(C)c(C)cc3nc1n2CCN(C)C`, the growth was 117%.

In the case of `Cc1ccc2c(ccc3c[n+]4c5ccccc5ccc4n32)c1`, the growth is -56.3% (active).

`CCCCCN1C=C/C(=C\C(=O)n2ccc3ccccc32)c2ccccc21`: the growth was 73%.

With `COc1ccc(OCC(=O)Nc2ccc(-c3nc4ccccc4s3)cc2C)cc1`, the growth was 7.38% (active).

As for `COc1ccc(/C=C/C(=O)c2ccc(-n3cc(CN4CCN(c5cc6c(cc5F)c(=O)c(C(=O)O)cn6C5CC5)CC4)nn3)cc2)cc1`, the growth is 26.3%.

For the molecule `O=C1CCC23OC(C(O)c4ccccc4N12)C1C(Br)=NOC13` (stereo not given), the growth was 115%.

Take `Nc1cc(N)c2cccnc2c1O`: the growth is 48.2%.

Take `O=C1CC23OC(C(O)c4ccccc4N12)C1C(c2ccccc2)=NOC13` (stereo not given): the growth is 40.9%.

As for `CCOCCc1c(O)nc(SC)[nH]c1=O`, the growth was 82.5%.

As to `CC(=O)OC(C(=O)O)c1ccccc1` (stereo not given), the growth was 104%.

As for `N=C(N)c1ccc(-c2ccc(-c3cc(F)cc(F)c3)o2)nc1`, the growth is 85.3%.

Consider `Nc1nc(-c2ccccc2Cl)cc(-c2ccc(Cl)cc2Cl)n1`, for which the growth is 18.6%.

For the molecule `CN1CCN(CCCCCN=c2cc3c(=O)n(CCCCCN4CCN(C)CC4)c(=O)c4c(NCCCCCN5CCN(C)CC5)cc5c(O)n(CCCCCN6CCN(C)CC6)c(=O)c2c5c4-3)CC1`, the growth is -50.8% (active).

`Cc1ccc(NS(=O)(=O)c2ccc3c(c2)C(=O)CC(c2ccc(C(=O)C(C)C)cc2)N3)cc1C` (stereo not given): the growth was -3.79% (active).

For the molecule `CCNNC(=O)[C@@H]1[C@H](c2cc(OC)c(OC)c(OC)c2)c2cc3c(cc2[C@H](O)[C@H]1CO)OCO3`, the growth was 7.05% (active).

As for `Cc1nc2ccccc2c(N)c1-c1cc(C)c2c(C)nc3ccccc3c2n1`, the growth is -94.8% (active).

For `COc1cc(-c2nn(-c3ccc(NC(=O)NCCCNC(=O)c4ccccc4)cc3)cc2-c2ccncc2)ccc1Cl`, the growth is 9.32% (active).
